These results are taken from PubChem BioAssay (NCI).

The panel holds about 83,000 compounds, 20% with a hit somewhere; the sample as a whole holds those more often.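 Negative percent growth values reflect cell death: -40 means 40% of the cells present at the start died, and -100 means all died.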 Values without a mark were called inactive. Active and inactive are the calls of the source. Rule for the calls: active = growth percent below 10; inactive = the rest.

The test system of the assay is HL-60(TB) leukemia. Nature of the assay: NCI-60 one-dose screen, 48 h (100 = growth as untreated, 0 = no growth, -100 = all killed). The settings on record: 10 µM unless noted.
As for `COc1ccc2c(c1)c(-c1nc(-c3cn(C)c4ncccc34)cs1)cn2CCO`, the growth was 82.4%. As for `Cc1ccc(S(=O)(=O)NNC(=O)/C(=C\c2ccc(Cl)cc2)c2nc3ccccc3s2)cc1`, the figure is 89.7%.

Take `Cc1nc2c(nnn2-c2ccccc2)c2nc(-c3ccccc3)oc(=O)c12`: the growth is 109%. As for `C=C1C(=O)O[C@H]2[C@H]1CC/C(COC(=O)OCCCCCOC(=O)OC/C1=C/CC[C@@]3(C)O[C@H]3[C@H]3OC(=O)C(=C)[C@@H]3CC1)=C\CC[C@@]1(C)O[C@@H]21`, the figure is -23.1% (active); as for `FC(F)(F)c1ccc(CNc2ccc(Cc3c[nH]c4ncc(Cl)cc34)cn2)cn1`, 4.54% (active); as for `COc1cccc(-c2nn(-c3ccccc3)cc2-c2ccnc(NCCCNS(=O)(=O)c3ccccc3)c2)c1`, 16%. For the compound `CNC(=O)c1cncc(Cn2nc(C)c(NC(=O)c3ccc(COc4ccc(C(F)(F)F)cc4C)cc3)c2C)c1`, the growth is 63.6%. As for `Cn1cc(-c2ccc3c(Nc4cccc(NC(=O)Nc5cccc(F)c5)c4)ncnc3c2)cn1`, the figure is 74.1%; as for `COc1ccc(CNCCCN2C(=O)c3ccc4c5c(ccc(c35)C2=O)C(=O)N(CCCNCc2ccc(OC)c(OC)c2OC)C4=O)c(OC)c1OC`, -61.3% (active); as for `C=C(C)[C@@H]1CC[C@]2(COCCC#N)CC[C@]3(C)[C@H](CC[C@@H]4[C@@](C)(CCCNCCC#N)[C@H](C(=C)C)CC[C@]43C)[C@@H]12`, -16.2% [100 µM] (active). As for `O=C(Nn1c2c(sc1=NC1CC1)C(=O)c1ccccc1C2=O)c1cc2ccc1CCc1ccc(cc1)CC2`, the figure is 2.39% (active). On to `NCCCN1CCCC1=O`, for which the growth was 90.1%. With `CCC(=O)OCc1cccc(OC)c1`, the growth was 53.7%. As for `Nc1cc(C(F)(F)F)c(-c2cc(N3CCOCC3)nc(N3CCOCC3)n2)cn1`, the growth is -41.3% (active).

Consider `CC/C=C/C/C=C/C/C=C/C/C=C/C/C=C/C/C=C/CCC(=O)Nc1ccn([C@@H]2O[C@H](CO)[C@@H](O)C2(F)F)c(=O)n1`, for which the growth was -16.1% (active).

For the compound `COc1cc(/C=C(\C#N)C(=O)c2ccccc2)ccc1OCc1ccccc1`, the growth was 103%. `CN1CCN(Cn2nc(-c3cc(Cl)cc(Cl)c3Cl)oc2=S)CC1`: the growth was 82%. With `COc1cc2nc(SCc3cc(OC)c(OC)c(OC)c3)n(-c3ccccc3OC)c(=O)c2cc1OC`, the growth is -16% (active). For `CCCNC(=O)c1ccc(S(N)(=O)=O)cc1`, the growth was 133%. As for `O=C(NCCNc1nccc(-c2c(-c3cccc(F)c3)nc3sccn23)n1)c1ccc(Cl)cc1`, the figure is 99.1%.

`CCCC(=O)c1cccs1`: the growth was 87.9%.

`O=C(CN1C(=O)NC(c2ccccc2)(c2ccccc2)C1=O)c1ccc(N2CCCC2)cc1`: the growth is 85.5%.

As to `COc1ccc(/C=C/C(=O)c2c(O)c(C)c(O)c3c2OC2=CC(O)=C(C(C)=O)C(=O)[C@]23C)cc1`, the growth was -34.6% (active). As for `Nc1c(C(=O)Nc2cccc([N+](=O)[O-])c2)sc2nc3c(cc12)C(O)CCC3` (stereo unspecified), the figure is 9.71% (active). Regarding `N#Cc1c(NC(=O)c2cccs2)[n+]([O-])c2ccc(F)cc2[n+]1[O-]`, the growth is 91.6%. For `Oc1ccc(C2OCCO2)c2cccnc12`, the growth was 15.8%.
